Tau fluor counter: Counterscreen qHTS for Inhibitors of Tau Fibril Formation, Fluorescence Polarization. actives 0.93% (n = 280,000). Potency, µM (highest dose often 57.7 µM). tau K18 P301L Alexa594 fluorescence, heparin fibrillization. AID 1463, 2008; further: nearly all actives have a fitted effect of over 55% in size
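Human tau K18 P301L (15 uM unlabeled, 0.24 uM Alexa 594-labeled) in 100 mM sodium acetate pH 7 with 20 uM heparin, 6 hr at 37 C. ThT 30 uM added, 1 hr ambient; Alexa 594 FP and total fluorescence read at 555/632 nm.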
Tau fibril FP: qHTS for Inhibitors of Tau Fibril Formation, Fluorescence Polarization. Microtubule-associated protein tau (Homo sapiens), P10636. K18 P301L tau heparin fibrillization, Alexa594 FP, 6 h. actives 0.39% (n = 280,000). Potency, µM (series often up to 57.7 µM), actives largely listed as inhibitors. AID 1468, 2008; further: nearly all actives have a fitted effect of over 55% in size
Target sequence (P10636 561-689 P618L limits assumed): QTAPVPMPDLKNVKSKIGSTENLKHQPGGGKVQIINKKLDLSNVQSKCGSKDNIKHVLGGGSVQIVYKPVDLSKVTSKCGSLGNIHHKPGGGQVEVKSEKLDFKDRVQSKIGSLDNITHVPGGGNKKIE
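Recombinant K18 P301L […], labeled with Alexa 594 at 0.24 uM over 15 uM unlabeled; heparin inducer 20 uM final; 37 C, 6 hr; FP endpoint.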
KDM4E inh: qHTS Assay for Inhibitors of Human Jumonji Domain Containing 2E (JMJD2E) | AID 2147, 2009 | Potency, µM (top dose mostly 57.1 µM), actives largely listed as inhibitors | JMJD2E catalytic domain, FDH-coupled NADH fluorescence (FDH is formaldehyde dehydrogenase) | Lysine-specific demethylase 4E (Homo sapiens), B2RXH2 | actives 1.6% (n = 230,000); active means well fitted inhibition curve with a large enough effect, not every such curve was filed as active; inconclusive means small, poorly fitted or top-dose-only effect, or another doubt; inactive means no such curve, though single readings can be large or run the other way; further: nearly all actives have a fitted effect of over 50% in size
GoLoco inh red: qHTS Assay for Inhibitors of RGS12 GoLoco Motif Activity (Red Fluorophore). Gai1:RGS12 GoLoco peptide FP, rhodamine, 10 min. Guanine nucleotide-binding protein G(i) subunit alpha-1 (Homo sapiens), P63096. actives 0.44% (n = 230,000). Potency, µM (highest dose often 61.6 µM), usual class: inhibitors. AID 880, 2007; active means well fitted inhibition curve with a large enough effect, not every such curve was filed as active; inactive means no such curve, though single readings can be large or run the other way; further: nearly all actives have a fitted effect of over 30% in size
Target sequence (P63096 whole entry, looked up): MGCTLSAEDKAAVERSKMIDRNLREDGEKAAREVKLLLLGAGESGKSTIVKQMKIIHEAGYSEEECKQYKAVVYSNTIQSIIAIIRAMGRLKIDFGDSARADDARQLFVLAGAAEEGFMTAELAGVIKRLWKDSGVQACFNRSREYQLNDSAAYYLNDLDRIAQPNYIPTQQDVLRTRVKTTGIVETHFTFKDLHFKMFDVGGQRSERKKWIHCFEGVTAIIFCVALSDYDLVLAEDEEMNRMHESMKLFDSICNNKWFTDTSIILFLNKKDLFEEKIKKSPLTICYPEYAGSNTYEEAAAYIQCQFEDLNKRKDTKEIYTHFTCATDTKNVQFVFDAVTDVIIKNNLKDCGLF
Tau ThT inhib: qHTS for Inhibitors of Tau Fibril Formation, Thioflavin T Binding. Microtubule-associated protein tau (Homo sapiens), P10636. recombinant tau K18 P301L (four-repeat tau fragment), heparin-induced fibrillization, ThT fluorescence. Potency, µM (highest dose often 57.4 µM), hits mostly inhibitors. actives 2.1% (n = 270,000). AID 1460, 2008; further: nearly all actives have a fitted effect of over 55% in size
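Heparin-induced fibrillization of the P301L-mutant K18 repeat-domain fragment of human tau was followed by ThT binding in quantitative high-throughput format.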
Large screens that a line does not name were inactive; ! = a repeat was not active; [ ] = remark or other dose. Rows were chosen to be rich in hits. Some 3.4% of all compounds tested hit in one or more screens of this group. Unless noted, the call rests on the fitted dose curve; in most records, active means well fitted curve in the direction sought with a large enough effect; inconclusive means small, poorly fitted or top-dose-only effect, or another doubt; inactive means no such curve, though single readings can be large; an effect the other way counts as inactive or inconclusive.

c1ccc(N2CCN(c3nc(NCc4ccco4)c4ccccc4n3)CC2)cc1	Tau fluor counter 25µM[quencher], KDM4E inh inconclusive, Tau ThT inhib inconclusive
CSc1cccc(Nc2cc(C(=O)NCCc3ccc(Cl)cc3)c3ccccc3n2)c1	Tau fluor counter 3.5µM[quencher], Tau fibril FP inconclusive (no result: KDM4E inh, GoLoco inh red)
O=C(/C=C/c1cccs1)Nc1nc(-c2ccccc2)cs1	Tau fluor counter inconclusive, Tau fibril FP inconclusive
N#CC1=C(N)Oc2n[nH]c(-c3cccs3)c2C1c1cccs1 (centres undefined)	Tau fluor counter inconclusive, Tau ThT inhib 28µM
Cc1ccc2c(CC(=O)Nc3ccc(S(=O)(=O)N4CCC(C)CC4)cc3)coc2c1	Tau fluor counter inconclusive, Tau fibril FP 10µM (no result: KDM4E inh, GoLoco inh red)
O=C(O)c1ccc(N/N=C/C2=Cc3ccccc3OC2)cc1	Tau fluor counter 13µM[quencher], KDM4E inh inconclusive, Tau ThT inhib 4µM
CC(C)(C)C(=O)NCC(c1ccc2c(c1)OCO2)N1CCOCC1 (centres undefined)	none (no result: KDM4E inh, GoLoco inh red)
Cc1ccc(OCCCn2c(-c3ccc(Cl)cc3)nc3ccccc3c2=O)cc1C	none (no result: KDM4E inh, GoLoco inh red)
Cc1ccc(S(=O)(=O)NN2C(=O)/C(=C/c3cccs3)SC2=S)cc1	none (no result: Tau ThT inhib)
CCOC(=O)c1ccc2c(c1)sc1nc(-c3ccc(OCC)cc3)cn12	Tau ThT inhib inconclusive (no result: KDM4E inh, GoLoco inh red)
Oc1[nH]c2ccccc2c1C=Nc1ccc2c(c1)OCO2	Tau fluor counter inconclusive, Tau ThT inhib 7.9µM
Cc1cc(O)c(Oc2cc(C)cc(O)c2O)c(O)c1	Tau fluor counter inconclusive, Tau fibril FP inconclusive, KDM4E inh 13µM, Tau ThT inhib 5.6µM
O=C(O)c1ccccc1C(=O)Nc1ccccc1	none
CC(C)(C)OC(=O)N1CCC(c2c(C(=O)Nc3ccc4c(c3)OCO4)cnn2-c2ccc(F)cc2F)CC1	Tau fluor counter inconclusive, Tau ThT inhib inconclusive (no result: KDM4E inh, GoLoco inh red)
COc1cccc(-n2cc(C(=O)Nc3cccc(C(F)(F)F)c3)c3ccccc3c2=O)c1	Tau ThT inhib inconclusive (no result: KDM4E inh, GoLoco inh red)
Cc1cc(C)c(S(=O)(=O)NCCc2sc3nc(-c4ccc(F)cc4)nn3c2C)c(C)c1	none (no result: KDM4E inh, GoLoco inh red)
CCCCCCCCCCC(CO)CCCCCCCC (centres undefined)	none (no result: Tau fluor counter, Tau fibril FP, KDM4E inh, Tau ThT inhib)
O=C(COc1ccc(F)cc1)OCc1cc(=O)n2nc(C3CC3)sc2n1	none (no result: KDM4E inh, GoLoco inh red)
COc1cc(OC)c(OC)cc1/C=N/NC(=O)c1cc(-c2cccn2C)n[nH]1	Tau fluor counter inconclusive, KDM4E inh inconclusive, Tau ThT inhib 13µM
O=C1c2ccccc2C(=O)C1c1nccc2ccccc12	Tau ThT inhib 1.4µM
COc1ccc(NC(=S)N(CCc2c(C)[nH]c3ccccc23)Cc2ccco2)cc1	Tau fluor counter 14µM[quencher], Tau ThT inhib inconclusive
Cc1cc(C)n2nc(N)c(N=Nc3ccccc3)c2n1	Tau ThT inhib 14µM
COc1ccc2cc(C(=O)NCc3ccccc3)c(=Nc3ccc(C(=O)O)cc3)oc2c1	KDM4E inh inconclusive, Tau ThT inhib inconclusive
O=C(N/N=C/c1ccccc1C(=O)O)c1ccccc1Br	none
Cc1ccc(NC(=O)c2cc(CN3CCOCC3)on2)cc1Cl	none (no result: KDM4E inh, GoLoco inh red)
CC1CCCN(c2ccc(C(=O)NCc3ccc4c(c3)OCO4)cc2[N+](=O)[O-])C1 (centres undefined)	Tau fluor counter inconclusive, Tau ThT inhib inconclusive
Cc1ccc(CNC(=O)C2CCCN(c3ncnc4onc(-c5ccc(F)cc5)c34)C2)cc1 (centres undefined)	none (no result: KDM4E inh, GoLoco inh red)
Oc1cc2c(c(Cl)c1O)CCNCC2c1ccccc1 (centres undefined)	KDM4E inh 13µM
CC1(OC(=O)C2CCCC2)C(=O)C=C2C=C(c3ccsc3)OC=C2C1=O (centres undefined)	Tau fluor counter inconclusive, Tau fibril FP inconclusive, Tau ThT inhib 16µM
N=C(N)S/C=C\C(=O)O	Tau fibril FP inconclusive, Tau ThT inhib 28µM
COc1cccc2c1C(=O)c1c(O)c3c(c(O)c1C2=O)C[C@](O)(C(=O)CO)C[C@H]3O[C@@H]1C[C@H](N)[C@H](O)[C@H](C)O1	GoLoco inh red 2.2µM (no result: Tau fluor counter, Tau fibril FP, Tau ThT inhib)
CC1=CC2=C(OC1N(C)C)c1cccc3cccc(c13)C2=O (centres undefined)	Tau fibril FP inconclusive, KDM4E inh 20µM, GoLoco inh red 18µM, Tau ThT inhib 20µM
CCOC(=O)/C(=C/c1ccc(N2CCC(c3ccccc3)=N2)cc1)C(C)=O	Tau fluor counter 16µM[quencher], Tau ThT inhib inconclusive
CCSc1nn(CC(=O)Nc2cccc(CC)c2)c(N)c1S(=O)(=O)c1ccccc1	Tau fluor counter 18µM[quencher], Tau fibril FP inconclusive (no result: KDM4E inh, GoLoco inh red)
COc1ccc2c(c1)OCc1c-2oc2cc(OC)ccc12	Tau fluor counter inconclusive, Tau fibril FP inconclusive, Tau ThT inhib 8.9µM
COc1ccccc1Nc1nc(NCc2ccco2)c2ccccc2n1	Tau fluor counter 22µM[quencher], Tau fibril FP inconclusive, KDM4E inh inconclusive, Tau ThT inhib inconclusive
CC1=NN(c2ccccc2)C(=O)C1N=Nc1ccc(S(N)(=O)=O)cc1 (centres undefined)	Tau ThT inhib inconclusive
NS(=O)(=O)c1ccc(NN=C2CCN(Cc3ccccc3)CC2)c([N+](=O)[O-])c1	Tau ThT inhib 25µM
COc1ccc(OC)c(NC(=O)CCc2c(C)nn(-c3ccc(N4CCCC4)nn3)c2C)c1	Tau ThT inhib inconclusive (no result: KDM4E inh, GoLoco inh red)
COCCCNC(=O)CSc1nc(-c2ccc(OC)c(OC)c2)[nH]c1-c1ccc(F)cc1	Tau fluor counter inconclusive, Tau ThT inhib inconclusive (no result: KDM4E inh, GoLoco inh red)
CNc1ccc(Br)cc(C(=O)/C=C/c2ccc(OC)cc2OC)c1=O	Tau fluor counter inconclusive, Tau fibril FP inconclusive, KDM4E inh inconclusive, Tau ThT inhib 11µM
O=C(N/N=C/c1c[nH]c2ccccc12)c1cc(-c2ccccc2)n[nH]1	Tau fluor counter 25µM[quencher], Tau ThT inhib inconclusive
CC1=C(C(=O)N2CCCCC2)C(c2ccc(Cl)cc2)n2c(nc3ccccc32)N1 (centres undefined)	none (no result: KDM4E inh, GoLoco inh red)
COc1cc(-n2nnnc2SC)c(OC)cc1Cl	none
CCCNC(=O)Nc1cc(C(=O)NCc2cccc(OCC)c2)ccc1N1CCCC1	none (no result: KDM4E inh, GoLoco inh red)
Oc1ccccc1Nc1nc(NCc2ccccc2)c2ccccc2n1	Tau fluor counter 16µM[quencher], KDM4E inh inconclusive
COc1ccc2c(c1)c1c(c(=O)n(-c3ccccc3C)c(=O)n1CC(=O)Nc1c(C)cccc1C)n2C	none (no result: KDM4E inh, GoLoco inh red)
CCOC(=O)c1c(-c2ccc(Cl)cc2)csc1NC(=O)CNCc1ccco1	KDM4E inh 25µM
O=C(Nc1c(C(=O)N2CCN(c3ccccc3)CC2)oc2ccccc12)c1ccc(Br)o1	none (no result: KDM4E inh, GoLoco inh red)
NCCCCCc1nnc(SCc2ccc(F)cc2)o1	none (no result: KDM4E inh, GoLoco inh red)
